Most compounds without a hit are left out; they make up all but 5.3% or so of the library.
HIF activator = HIF pathway transcriptional activation. U2OS HRE-luciferase reporter, luminescence; normalized: DMSO 0%, desferrioxamine 100%. activation, % at 7.5 µM (by protocol). 300,000 tested, 0.32% active. AID 1910;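 active = mean activation of at least 10% of the iron chelator positive control signal, with at least half of replicates also reaching 10%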
SUMO Mot1 rescue = inhibitors of SUMOylation pathway: yeast Mot1-301 growth rescue | S. cerevisiae Mot1-301 growth rescue, ATP luminescence, 38.5C; percent above DMSO median, 100 means doubled | growth rescue, % at 18.8 µM | 320,000 tested, 1% active;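 active = every valid replicate shows activation above 250% relative to neutral control wells; inactive = the rest, any valid replicate at or below 250%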
M18AAP inhibitor = blocks P. falciparum M18 aspartyl aminopeptidase; recombinant PfM18AAP, H-Glu-NHMec fluorogenic cleavage; inhibition, % at 7.35 µM; 290,000 tested, 1.2% active;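 active = inhibition above the campaign mean inhibition over all tested compounds plus 3 SD, cut at about 28% in these data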
ALR inh = blocks human ALR sulfhydryl oxidase activity | P55789 | purified ALR, DTT oxidation, H2O2 HRP-luminol luminescence | inhibition, % (concentration not given with the values) | 290,000 tested, 3.8% active | AID 485317;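 active = mean replicate inhibition above about 79%, with every replicate also reaching it, limit read from the data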
Target sequence (P55789 whole entry, looked up): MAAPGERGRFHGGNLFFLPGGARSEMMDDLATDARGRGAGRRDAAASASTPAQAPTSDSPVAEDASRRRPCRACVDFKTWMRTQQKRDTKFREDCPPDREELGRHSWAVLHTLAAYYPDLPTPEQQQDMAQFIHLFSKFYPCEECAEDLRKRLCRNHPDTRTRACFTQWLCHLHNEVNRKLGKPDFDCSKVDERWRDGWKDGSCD
A number is an active result; 0 = inactive; - = no result shown; + = active, no number.

SMILES	HIF activator	SUMO Mot1 rescue	M18AAP inhibitor	ALR inh
Cc1[nH]n(-c2cccc([N+](=O)[O-])c2)c(=O)c1-c1ccccc1	0	0	0	89
CN(C)c1ccc(/C=C2\C(=N)N3C(=NC2=O)Sc2cc(S(C)(=O)=O)ccc23)cc1	0	0	0	0
O=C(CSc1ncn[nH]1)Nc1ccccc1-c1ccccc1	0	0	0	0
CCOC(=O)C1=C(CSc2nc(CC)c(C)cc2C#N)OC(N)=C(C#N)C1c1ccc(OC)cc1 (configuration not stated)	0	0	0	-
CCOc1c(C=C(C#N)C#N)c2ccccc2n1CC	0	0	0	99
COC(=O)c1ccc(CNC(=O)COC(=O)c2ccc(N(C)C)cc2)cc1	0	0	0	0
Cc1ccc(NC2=C(NCCO)C(=O)c3ccccc3C2=O)cc1	0	0	0	99.6
Cc1ccccc1NC(=O)CSc1nc(O)cc(=O)n1C	0	0	0	98.8
CCOC1=C/C(=C/c2c(N)n3nc(CC(=O)N4CCCCC4)sc3nc2=O)C=CC1=O	0	0	0	99
c1ccc(Cc2nnc(-c3ccccc3)o2)cc1	9.7	0	0	0
O=C(c1ccc(Cl)cc1)N1CCN(c2ccc(F)cc2)CC1	-	0	0	0
CC(C)N(CCn1c(=S)[nH]c2ccccc2c1=O)C(C)C	0	308	0	0
O=C(COC(=O)c1ccc(O)cc1)Nc1ccc2c(c1)OCO2	-	0	-	0
C/C(=N\NC(=O)CC#N)c1cc2ccccc2oc1=O	-	0	0	0
COc1cc(C(=O)n2nc(C)cc2C)ccc1O	0	0	0	94.8
O=C(COc1ccc(Cl)cc1Cl)N(C1CCCCC1)C1CCS(=O)(=O)C1 (configuration not stated)	-	0	-	0
COc1cc(/C=N\NC(=O)c2ccc(Cn3nc([N+](=O)[O-])c(Cl)c3C)o2)ccc1O	0	0	0	95
O=C(CSc1c[nH]c2ccccc12)NC1CCCC1	0	0	0	0
CC(=O)N1CCN(C(=S)c2ccc(N(C)C)cc2)CC1	0	0	0	98
Cc1oc2c(CN3CCCC3)c(O)ccc2c(=O)c1-c1ccc(Br)cc1	0	0	0	0
COC(=O)CCN(c1ccccc1)S(=O)(=O)c1ccc(OC)cc1	0	0	0	0
COc1cccc(/C=N/N=C(\N)c2nonc2N)c1O	0	0	0	0
Nc1ccccc1Oc1ncc(C(F)(F)F)cc1Cl	0	274.8	0	0
O=C(CN1C(=O)NC2(CCCCCC2)C1=O)c1ccc(Cl)cc1	-	0	-	0
CN1/C(=C\C(=O)COC(=O)Cn2nnc(-c3ccccc3)n2)C(C)(C)c2ccccc21	0	268	0	0
SMILES	HIF activator	SUMO Mot1 rescue	M18AAP inhibitor	ALR inh
O=C(OCc1nc(-c2ccccc2Cl)no1)c1ccco1	-	0	-	0
Cc1cc(Cl)n2nc(C)c(-c3ccc(Cl)cc3)c2n1	-	-	0	0
Cc1ccc(CN(C(=O)c2ccc(Cl)c([N+](=O)[O-])c2)C2CCS(=O)(=O)C2)o1 (configuration not stated)	-	0	0	0
Cc1cccc(CS(=O)(=O)Cc2ccc(C(=O)NCc3cccs3)o2)c1	0	0	0	-
COc1ccc(CN2C(=O)[C@@H]3C(c4ccc(F)cc4)=NO[C@@H]3C2=O)cc1	-	0	0	99
COc1cccc(C(=O)NCCN2CCN(c3ccc(Cl)cc3)CC2)c1	-	0	-	0
COc1cccc(-c2nc(CS(=O)(=O)CC(=O)NCc3ccccc3OC)c(C)o2)c1	0	0	0	0
CCCCn1c(N)c(N(CCOC)C(=O)c2ccc(C)o2)c(=O)[nH]c1=O	0	0	-	0
CCOc1ccc(N2C(=O)C(Cl)=C(N3CCOCC3)C2=O)cc1	0	0	29	0
CC(OC(=O)c1ccc2ccccc2c1)C(=O)N(C)Cc1ccccc1 (configuration not stated)	-	0	-	0
Cn1nnnc1SCC(=O)Nc1ccc(N2CCOCC2)cc1	0	0	0	0
O=C(Nc1ccc(N2CCOCC2)cc1)c1ccc([N+](=O)[O-])o1	0	0	0	-
CN(C)c1ccc(NC(=O)Oc2ccccc2)cc1	0	0	0	97
COCCCC1CCN(C(=O)c2cc(COc3cc(C)ccc3C)on2)CC1	0	0	0	0
COc1cc(NC(=O)CSc2nc3[nH]ncc3c(=O)n2-c2ccc(Cl)cc2)cc(OC)c1	0	0	0	0
O=C(O)CCCC(=O)N1CCc2cc(S(=O)(=O)NCc3ccc(F)cc3)ccc21	0	0	0	0
COc1ccc(/C=C/C(=O)Nc2c(C)nn(C)c2C)cc1COc1ccc(Cl)cc1Br	0	0	0	0
CCOC(=O)/C(C#N)=C/C=C1\C=Cc2ccccc2N1CC	17.8	0	0	0
C=C(c1ccccc1O)n1ccnc1	0	0	0	0
O=C(Nc1c(C(=O)O)[nH]c2ccccc12)NC1CCCCC1	0	0	0	98
CCOC(=O)c1sc(-c2ccccc2)cc1N	0	0	0	0
CN(C)c1cccc(NC(=O)CCc2ccccc2)c1	0	0	0	98
CCc1ccc(NC(=O)C2=CC=CN3CCS(=O)(=O)N=C23)cc1	-	0	-	0
O=[N+]([O-])c1ccc2nc(NS(=O)(=O)c3ccc(F)cc3)sc2c1	0	0	0	0
COc1cc2c(cc1OC)CN(C(=O)CN1CCN(S(=O)(=O)c3ccc(C)c(C)c3)CC1)CC2	0	0	0	0
SMILES	HIF activator	SUMO Mot1 rescue	M18AAP inhibitor	ALR inh
CCc1cnccc1CCC(=O)Nc1ccccc1C	429.9	0	-	0
Cc1ccc(NC2CCCN(C(=O)CCc3scnc3C)C2)cc1C (configuration not stated)	0	0	0	99.2
S=C(Nc1ccc(N2CCOCC2)cc1)Nc1ccc2snnc2c1	0	0	30.1	94.9
O=C1COc2ccc(C(=O)/C=C/c3ccccc3)cc2N1	-	0	0	97
CCOC(=O)N1CCN(CC(O)COc2ccccc2C(C)C)CC1 (configuration not stated)	-	0	0	0
CCOC(=O)C(Cc1ccccc1)C(=O)NCc1ccccc1 (configuration not stated)	0	0	0	0
Nc1ccc(SCC(=O)Nc2cccc([N+](=O)[O-])c2)cc1	0	0	0	99
CC1=C(C)CS(=O)N(S(=O)(=O)c2ccccc2)C1 (configuration not stated)	0	0	0	99
Cc1cc(C(=O)CCl)c(C)n1CCc1ccccc1	0	0	0	96.1
CN(C)S(=O)(=O)N1CCN(c2ccccc2)CC1	0	0	0	79.4
CS(=O)(=O)C1=NSC2=NC(=O)/C(=C\c3ccc(-c4ccccc4)o3)C(=N)N21	-	0	0	97.1
Cn1c(=O)c2c(ncn2CC(=O)N(Cc2ccccc2)c2ccccn2)n(C)c1=O	0	298.6	0	0
CC(=O)Nc1ccc(NC(=O)CSc2ccc(C)cc2)cc1	0	0	0	0

Bioassay records from PubChem.
